Laboratory results as given in PubChem BioAssay (NCI).
The panel holds about 79,000 compounds, 15% with a hit somewhere; the sample as a whole holds those more often. Unmarked numbers belong to inactive results. Calls of active or inactive are those of the source. No stated cut-off is given here; in the data, active means growth inhibition above about 70%; inactive means the rest.

Key:
[1] = NCI Yeast Anticancer Drug Screen. Data for the rad50 strain (AID 155);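 further: 0% = growth of vehicle-only cultures of the same strain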; details: S. cerevisiae rad50 strain growth inhibition, stronger effect = higher value
Procedure, shortened: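 Genetically altered yeast (DNA repair pathway); compound treatment; growth inhibition vs vehicle ctrl.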

[2] = NCI Yeast Anticancer Drug Screen. Data for the mec2-1 strain (AID 157); details: S. cerevisiae mec2-1 strain, stronger effect = higher value
Procedure, shortened: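 Using mec2-1 yeast: add compound, measure growth, express inhibition versus vehicle-treated cultures.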

[3] = NCI Yeast Anticancer Drug Screen. Data for the sgs1 mgt1 strain (AID 161);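 further: 0% = growth of cultures given vehicle only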; details: S. cerevisiae sgs1 mgt1 strain, stronger effect = higher value
Procedure, shortened: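 Percent growth inhibition was derived by comparing compound-exposed mutant yeast with vehicle-exposed cultures. The strain carries alterations in DNA damage repair.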

[4] = NCI Yeast Anticancer Drug Screen. Data for the cln2 rad14 strain (AID 165);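 further: 0% = growth equal to vehicle treated cultures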; details: S. cerevisiae cln2 rad14 strain, stronger effect = higher value
Procedure, shortened: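 Yeast strain cln2 rad14, bearing defects in cell cycle control and DNA repair, serves as the test system; values reflect growth inhibition compared with vehicle.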

[5] = NCI Yeast Anticancer Drug Screen. Data for the bub3 strain (AID 167); details: S. cerevisiae bub3 mutant strain, stronger effect = higher value
Procedure, shortened: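 Yeast carrying a defined mutation is treated with each compound, and growth is compared with that of vehicle-exposed cells to give inhibition.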

[6] = NCI Yeast Anticancer Drug Screen. Data for the mlh1 rad18 strain (AID 175); details: S. cerevisiae mlh1 rad18 strain growth inhibition, stronger effect = higher value
Procedure, shortened: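 Steps: expose repair-defective yeast to compound; measure growth; express inhibition against vehicle-treated controls.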

[7] = at 5.0 µM (retest, dose inferred, filed as 0.5)
[8] = at 50.0 µM (retest, dose inferred, filed as 5.0)

## NC(CS/C(Cl)=C/Cl)C(=O)O (configuration not stated)
[1]; [7]
  growth inhibition: 48%
[1]; [8]
  growth inhibition: 92% (active)
[1]; at 50.0 µM
  growth inhibition: 92.3% (active)
[2]; [7]
  growth inhibition: 47%
[2]; [8]
  growth inhibition: 96% (active)
[2]; at 50.0 µM
  growth inhibition: 93.8% (active)
[3]; [7]
  growth inhibition: 34%
[3]; [8]
  growth inhibition: 94% (active)
[3]; at 50.0 µM
  growth inhibition: 93.5% (active)
[4]; [7]
  growth inhibition: 41%
[4]; [8]
  growth inhibition: 96% (active)
[4]; at 50.0 µM
  growth inhibition: 92.3% (active)
[5]; [7]
  growth inhibition: 19%
[5]; [8]
  growth inhibition: 94% (active)
[5]; at 50.0 µM
  growth inhibition: 89.4% (active)
[6]; [7]
  growth inhibition: 89% (active)
[6]; [8]
  growth inhibition: 97% (active)
[6]; at 50.0 µM
  growth inhibition: 97.5% (active)

## CC1=CC(=NC(=O)CBr)C=C/C1=N\S(=O)(=O)c1ccccc1
[1]; [7]
  growth inhibition: 65%
[1]; [8]
  growth inhibition: 99% (active)
[1]; at 50.0 µM
  growth inhibition: 56.5%
[2]; [7]
  growth inhibition: 44%
[2]; [8]
  growth inhibition: 100% (active)
[2]; at 50.0 µM
  growth inhibition: 33.2%
[3]; [7]
  growth inhibition: 46%
[3]; [8]
  growth inhibition: 100% (active)
[3]; at 50.0 µM
  growth inhibition: 55%
[4]; [7]
  growth inhibition: 42%
[4]; [8]
  growth inhibition: 81% (active)
[4]; at 50.0 µM
  growth inhibition: 28.3%
[5]; [7]
  growth inhibition: 46%
[5]; [8]
  growth inhibition: 97% (active)
[5]; at 50.0 µM
  growth inhibition: 84.5% (active)
[6]; [7]
  growth inhibition: 55%
[6]; [8]
  growth inhibition: 99% (active)
[6]; at 50.0 µM
  growth inhibition: 56.1%

## Cc1cc(=O)oc2cc(O)cc(O)c12
[1]; [7]
  growth inhibition: 0%
[1]; [8]
  growth inhibition: -1%
[1]; at 50.0 µM
  growth inhibition: 16.5%
[2]; [7]
  growth inhibition: -4%
[2]; [8]
  growth inhibition: -2%
[2]; at 50.0 µM
  growth inhibition: -8.95%
[3]; [7]
  growth inhibition: -11%
[3]; [8]
  growth inhibition: -4%
[3]; at 50.0 µM
  growth inhibition: -8.8%
[4]; [7]
  growth inhibition: 0%
[4]; [8]
  growth inhibition: -11%
[4]; at 50.0 µM
  growth inhibition: -18.6%
[5]; [7]
  growth inhibition: -3%
[5]; [8]
  growth inhibition: 6%
[5]; at 50.0 µM
  growth inhibition: -14.7%
[6]; [7]
  growth inhibition: -5%
[6]; [8]
  growth inhibition: 1%
[6]; at 50.0 µM
  growth inhibition: 6.8%

## Cc1ccccc1N=C(N)Nc1ccccc1C (tested in a mixture with another compound)
[1]; [7]
  growth inhibition: 0%
[1]; [8]
  growth inhibition: 15%
[1]; at 50.0 µM
  growth inhibition: 12.9%
[2]; [7]
  growth inhibition: -2%
[2]; [8]
  growth inhibition: 7%
[2]; at 50.0 µM
  growth inhibition: 27.8%
[3]; [7]
  growth inhibition: -1%
[3]; [8]
  growth inhibition: 5%
[3]; at 50.0 µM
  growth inhibition: 30.6%
[4]; [7]
  growth inhibition: -2%
[4]; [8]
  growth inhibition: -16%
[4]; at 50.0 µM
  growth inhibition: -62.5%
[5]; [7]
  growth inhibition: 3%
[5]; [8]
  growth inhibition: 11%
[5]; at 50.0 µM
  growth inhibition: 11.5%
[6]; [7]
  growth inhibition: -2%
[6]; [8]
  growth inhibition: 13%
[6]; at 50.0 µM
  growth inhibition: 28.6%

## CN(Cc1ccccc1)c1ccc(SC#N)cc1
[1]; [7]
  growth inhibition: -2%
[1]; [8]
  growth inhibition: 82% (active)
[1]; at 50.0 µM
  growth inhibition: 81% (active)
[2]; [7]
  growth inhibition: -4%
[2]; [8]
  growth inhibition: 61%
[2]; at 50.0 µM
  growth inhibition: 87.5% (active)
[3]; [7]
  growth inhibition: -5%
[3]; [8]
  growth inhibition: 90% (active)
[3]; at 50.0 µM
  growth inhibition: 79.5% (active)
[4]; [7]
  growth inhibition: -5%
[4]; [8]
  growth inhibition: -4%
[4]; at 50.0 µM
  growth inhibition: 24.6%
[5]; [7]
  growth inhibition: 6%
[5]; [8]
  growth inhibition: 80% (active)
[5]; at 50.0 µM
  growth inhibition: 92.7% (active)
[6]; [7]
  growth inhibition: 3%
[6]; [8]
  growth inhibition: 85% (active)
[6]; at 50.0 µM
  growth inhibition: 89% (active)

## S=C1SCN(Cc2cccs2)CN1Cc1cccs1
[1]; [7]
  growth inhibition: 58%
[1]; [8]
  growth inhibition: 95% (active)
[1]; at 50.0 µM
  growth inhibition: 71.2% (active)
[2]; [7]
  growth inhibition: 42%
[2]; [8]
  growth inhibition: 96% (active)
[2]; at 50.0 µM
  growth inhibition: 71.5% (active)
[3]; [7]
  growth inhibition: 55%
[3]; [8]
  growth inhibition: 99% (active)
[3]; at 50.0 µM
  growth inhibition: 77.7% (active)
[4]; [7]
  growth inhibition: 23%
[4]; [8]
  growth inhibition: 73% (active)
[4]; at 50.0 µM
  growth inhibition: 30.4%
[5]; [7]
  growth inhibition: 37%
[5]; [8]
  growth inhibition: 91% (active)
[5]; at 50.0 µM
  growth inhibition: 80.7% (active)
[6]; [7]
  growth inhibition: 63%
[6]; [8]
  growth inhibition: 96% (active)
[6]; at 50.0 µM
  growth inhibition: 74.7% (active)

## CCN(CC)CCNC(Cc1ccccc1)c1ccc(OCc2ccccc2)cc1 (configuration not stated)
[1]; [7]
  growth inhibition: 39%
[1]; [8]
  growth inhibition: 98% (active)
[1]; at 50.0 µM
  growth inhibition: 86.7% (active)
[2]; [7]
  growth inhibition: 28%
[2]; [8]
  growth inhibition: 98% (active)
[2]; at 50.0 µM
  growth inhibition: 42.4%
[3]; [7]
  growth inhibition: 42%
[3]; [8]
  growth inhibition: 99% (active)
[3]; at 50.0 µM
  growth inhibition: 72% (active)
[4]; [7]
  growth inhibition: 35%
[4]; [8]
  growth inhibition: 94% (active)
[4]; at 50.0 µM
  growth inhibition: 57.2%
[5]; [7]
  growth inhibition: 49%
[5]; [8]
  growth inhibition: 99% (active)
[5]; at 50.0 µM
  growth inhibition: 87.6% (active)
[6]; [7]
  growth inhibition: 47%
[6]; [8]
  growth inhibition: 98% (active)
[6]; at 50.0 µM
  growth inhibition: 84.8% (active)

## NCCCN(CCCN)CCCNCc1c2ccccc2c(CNCCCN(CCCN)CCCN)c2ccccc12
[1]; [7]
  growth inhibition: 88% (active)
[1]; [8]
  growth inhibition: 99% (active)
[1]; at 50.0 µM
  growth inhibition: 90.6% (active)
[2]; [7]
  growth inhibition: 62%
[2]; [8]
  growth inhibition: 99% (active)
[2]; at 50.0 µM
  growth inhibition: 93% (active)
[3]; [7]
  growth inhibition: 67%
[3]; [8]
  growth inhibition: 98% (active)
[3]; at 50.0 µM
  growth inhibition: 93.3% (active)
[4]; [7]
  growth inhibition: 36%
[4]; [8]
  growth inhibition: 98% (active)
[4]; at 50.0 µM
  growth inhibition: 92.7% (active)
[5]; [7]
  growth inhibition: 89% (active)
[5]; [8]
  growth inhibition: 99% (active)
[5]; at 50.0 µM
  growth inhibition: 92.6% (active)
[6]; [7]
  growth inhibition: 96% (active)
[6]; [8]
  growth inhibition: 99% (active)
[6]; at 50.0 µM
  growth inhibition: 91.1% (active)

## COC(=O)c1cc([N+](=O)[O-])cc([N+](=O)[O-])c1Cl
[1]; [7]
  growth inhibition: 99% (active)
[1]; [8]
  growth inhibition: 99% (active)
[1]; at 50.0 µM
  growth inhibition: 91.2% (active)
[2]; [7]
  growth inhibition: 99% (active)
[2]; [8]
  growth inhibition: 99% (active)
[2]; at 50.0 µM
  growth inhibition: 93.2% (active)
[3]; [7]
  growth inhibition: 100% (active)
[3]; [8]
  growth inhibition: 99% (active)
[3]; at 50.0 µM
  growth inhibition: 93.7% (active)
[4]; [7]
  growth inhibition: 77% (active)
[4]; [8]
  growth inhibition: 99% (active)
[4]; at 50.0 µM
  growth inhibition: 92.4% (active)
[5]; [7]
  growth inhibition: 99% (active)
[5]; [8]
  growth inhibition: 99% (active)
[5]; at 50.0 µM
  growth inhibition: 92.8% (active)
[6]; [7]
  growth inhibition: 100% (active)
[6]; [8]
  growth inhibition: 99% (active)
[6]; at 50.0 µM
  growth inhibition: 92.2% (active)
